This note sets out measurements from PubChem BioAssay AID1456 (Vanderbilt High Throughput Screening Facility, 2008).

The campaign covered roughly 190,000 compounds. About 4,100 (2.2%) were called active. For the sample, actives were picked, then their nearest neighbours and some compounds at random. Values without a mark were called inactive.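 The calls were made as follows: active = thallium flux slope and its plate-corrected score both differing from the plate sample mean at a set confidence after two filtering rounds, in either direction; inactive = the rest.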

Sequence of Solute carrier family 12 member 5 (Homo sapiens) (Q9H2X9 whole entry, looked up): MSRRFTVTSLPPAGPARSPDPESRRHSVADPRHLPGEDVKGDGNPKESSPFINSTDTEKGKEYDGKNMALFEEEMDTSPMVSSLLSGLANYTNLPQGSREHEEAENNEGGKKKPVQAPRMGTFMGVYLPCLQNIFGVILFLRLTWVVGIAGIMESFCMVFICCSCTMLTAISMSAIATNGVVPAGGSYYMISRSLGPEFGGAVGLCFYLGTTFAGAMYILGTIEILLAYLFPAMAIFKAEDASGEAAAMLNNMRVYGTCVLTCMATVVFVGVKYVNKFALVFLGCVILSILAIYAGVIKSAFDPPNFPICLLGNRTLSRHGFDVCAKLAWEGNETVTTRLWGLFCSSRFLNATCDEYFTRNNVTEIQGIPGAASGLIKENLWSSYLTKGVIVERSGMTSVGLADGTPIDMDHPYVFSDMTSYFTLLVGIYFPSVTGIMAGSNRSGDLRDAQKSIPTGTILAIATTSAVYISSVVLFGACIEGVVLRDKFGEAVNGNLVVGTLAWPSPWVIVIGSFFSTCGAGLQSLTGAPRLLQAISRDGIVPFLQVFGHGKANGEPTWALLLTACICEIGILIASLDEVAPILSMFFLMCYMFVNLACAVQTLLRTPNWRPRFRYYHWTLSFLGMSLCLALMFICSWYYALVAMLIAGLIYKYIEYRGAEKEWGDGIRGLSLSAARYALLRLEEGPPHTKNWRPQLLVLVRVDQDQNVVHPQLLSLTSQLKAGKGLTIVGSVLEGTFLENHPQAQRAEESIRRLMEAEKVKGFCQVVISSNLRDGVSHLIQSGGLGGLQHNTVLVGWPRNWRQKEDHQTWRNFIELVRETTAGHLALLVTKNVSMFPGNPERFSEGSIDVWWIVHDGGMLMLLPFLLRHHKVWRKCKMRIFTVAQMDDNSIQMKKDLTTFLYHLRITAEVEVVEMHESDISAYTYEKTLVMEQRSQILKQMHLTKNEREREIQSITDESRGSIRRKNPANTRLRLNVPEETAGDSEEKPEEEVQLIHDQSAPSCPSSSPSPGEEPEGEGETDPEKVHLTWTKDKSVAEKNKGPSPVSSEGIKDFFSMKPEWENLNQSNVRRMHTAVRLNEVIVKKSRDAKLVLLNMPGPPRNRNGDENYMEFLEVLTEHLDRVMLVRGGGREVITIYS

The experiment addresses Solute carrier family 12 member 5 (Homo sapiens) (UniProt Q9H2X9). In words: modulation of human KCC2 ion transport – cell-based, HEK293 KCC2, FluoZin-2 fluorescence, MLSMR, primary screen (AID 1456).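 As to B-score of Tl+ flux slope (higher = more flux/activation; lower = inhibition): slope of fluorescence scaled to starting intensity during 10 to 20 s after thallium.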 Particulars: KCC2 cells, thallium flux FluoZin-2 fluorescence; at 10 µM.
For the compound `Cn1c(CNc2nc(-c3ccccc3)cs2)nnc1SCC(=O)c1ccccc1`, the B-score of Tl+ flux slope (higher = more flux/activation; lower = inhibition) was -4.57 (active).
With `O=C(O)CC1(CC(=O)Nc2cccc(C(F)(F)F)c2)CCCC1`, the B-score of Tl+ flux slope (higher = more flux/activation; lower = inhibition) is -1.45.
The value for `O=C(CN1C(=O)/C(=C/c2ccccc2F)Sc2ccccc21)NCc1cccnc1` was -1.86; that for `Cc1cccc(NC(=O)NC(=S)NC(=O)c2ccccc2)c1` was 16.4 (active); that for `CC(=O)c1cccc(S(=O)(=O)N2CCC(n3nnc4cc(F)ccc43)CC2)c1` was -0.212.
Under `C/C(CC(C)C)=N\Oc1nc(C)cc(C)n1` stands -1.12.
Under `CC1CN(c2nc(Nc3ccccc3)nc(N)c2[N+](=O)[O-])CC(C)O1` (stereo unspecified) stands -0.457; under `COc1ccccc1-n1cnc2cc(NS(=O)(=O)c3ccccc3)ccc21`, -3.88 (active).
As for `CCOC(=O)C1Sc2[nH]c(=O)sc2C(c2ccc(Cl)cc2)C1C(=O)OCC` (stereo unspecified), the B-score of Tl+ flux slope (higher = more flux/activation; lower = inhibition) was -3.93 (active).
Under `CC(NC(=O)C(C)(C)C)C(c1cccs1)N1CCN(Cc2ccccc2)CC1` (stereo unspecified) stands 0.428; under `O=C(CCc1ccccc1)Nc1ncc([N+](=O)[O-])s1`, -3.
Under `O=C(Cc1ccccc1)Nc1c(Cl)ccc2nsnc12` stands 0.0149; under `CCC(CC)NC(=O)CSc1nnc(-c2c[nH]c3ccccc23)o1`, -3.08 (active); under `Cc1ccc(/C=C/C(=O)O)cc1S(=O)(=O)N1CCC(Cc2ccccc2)CC1`, -2.01.
The value for `CCCc1nc2sc3c(c2c(=O)n1NC(=O)CCCl)CCCC3` was -1.28; that for `CC1C(=O)NC(=O)C1c1ccccc1` (stereo unspecified) was 0.0909.
As to `CC1CCCN(S(=O)(=O)c2ccc(C(=O)Nc3nnc(-c4ccncc4)o3)cc2)C1` (stereo unspecified), the B-score of Tl+ flux slope (higher = more flux/activation; lower = inhibition) is -0.0172.
The value for `O=C(CCc1ccccc1)NNC(=O)c1ccc(Br)cc1` was -1.74; that for `COc1cccc(C(=O)n2ccc(-c3cccs3)n2)c1` was 0.604; that for `O=C(O)c1cccnc1Sc1ncnc2sc3c(c12)CCC3` was 2.47.
As for `N#CCCCn1c(O)c(N=NC(=O)C(O)c2ccccc2)c2ccccc21` (stereo unspecified), the B-score of Tl+ flux slope (higher = more flux/activation; lower = inhibition) was -0.218.
Take `CCOc1ccccc1N1CN(Cc2ccccc2)CNC1=S`: the B-score of Tl+ flux slope (higher = more flux/activation; lower = inhibition) is -0.426.
Under `S=c1[nH]nc(-c2ccccc2)n1/N=C/c1c[nH]c2ccccc12` stands 0.491; under `CCOC(=O)C(=O)C1C(=O)Nc2ccccc21` (stereo unspecified), “inactive”; under `O=C(Nc1ccccc1F)C1C2C=CC3(O2)C1C(=O)N(c1cccnc1)C3C(=O)NC1CCCCC1` (stereo unspecified), -6.39 (active).
The value for `Cc1cccc(OCc2ccc(C(=O)Nc3ccc(F)cc3)cc2)c1` was 0.491; that for `Cc1cc(C)cc(N(CC(=O)NCCSCc2ccco2)S(C)(=O)=O)c1` was -0.0202.
Under `O=C(Nc1cn(-c2ccccc2)nc1-c1ccccc1)c1ccccc1` stands -1.74; under `Cc1nc2ccccc2n1CC(=O)N/N=C/c1cccs1`, 0.629.
For the compound `C/C(Cc1ccccc1)=N\NC(=O)CNC(=O)c1ccccc1Cl`, the B-score of Tl+ flux slope (higher = more flux/activation; lower = inhibition) is -0.103.
Under `COc1cc(OC)cc(/C(N)=N/O)c1` stands -0.654; under `O=C(CSc1cccc2cccnc12)N/N=C/c1cccnc1`, 30.2 (active).
Under `COc1ccc(CC(=O)NCC(=O)N/N=C/c2cc(Br)ccc2OC)cc1` stands -1.94; under `N#Cc1ccc(C(=O)Nc2cccc3cccnc23)c(F)c1`, 0.429; under `O=C(CSc1nnc(-c2cccs2)n1-c1ccccc1)N1CCN(C(=O)c2ccco2)CC1`, 0.0437.
The value for `O=C(CN1CCN(Cc2ccccc2)CC1)NC(c1ccccc1)c1ccccc1` was -2.1; that for `O=C(c1cc(-c2ccc(O)cc2)on1)N1CCCc2ccccc21` was -2.96 (active); that for `S=C(Nc1ccc(Br)cc1Cl)NC1CCN(Cc2ccccc2)CC1` was -1.46.
For the compound `O=C(Nc1cccc(Cl)c1)Nc1nnc(-c2ccccc2)o1`, the B-score of Tl+ flux slope (higher = more flux/activation; lower = inhibition) was 3.17.
The value for `COC(=O)c1nc2ccccc2s1` was -0.0154.
As to `O=C(CNCc1ccco1)Nc1cc(S(=O)(=O)N2CCOCC2)ccc1N1CCCC1`, the B-score of Tl+ flux slope (higher = more flux/activation; lower = inhibition) is -0.873.
